Experimental data reported in PubChem BioAssay.
The source made the active and inactive calls.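 The calls were made as follows, unless noted: active = inhibition at or above 50% at 10 µM; inactive = inhibition below 50%.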

Experiments:
[1] = inhibitors of TNFa-induced NFkB p65 translocation, primary screen, imaging, HUVEC, MLSMR starter and 10KST1 sets (AID 438;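 active = inhibition above 20% together with a positive visual image hit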;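 also: compound added about 3h40 before a 20 min TNFalpha stimulation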;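 as to inhibition: signal is the nuclear over cytoplasmic p65 intensity ratio per well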); conditions: HUVEC TNFa-induced p65 nuclear translocation; cell count: measured here: nuclei count (cytotoxicity indicator), at 2.08 µM; inhibition: at 2 µM, stronger effect = higher value, 0% TNFa-plus-vehicle, 100% no-TNFa wells
[2] = reduction of polyQ htt aggregates in cells – imaging, exon1htt(103Q)mCFP cells, high-content imaging, primary screen (AID 483;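 active = visual image review flags a hit and inhibition of aggregation exceeds 20%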;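 also: compound exposure lasted 3 days before fixation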;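 as to nuclei count: percent of the per-plate median nuclei count of sample wells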); conditions: exon1htt(103Q)mCFP cell line, aggregate imaging, at 2 µM; inhibition of aggregation: stronger effect = higher value; nuclei count: measured here: cell count, toxicity
[3] = endothelial E-selectin expression blockers – imaging, HUVEC, immunofluorescence, MLSMR starter and 10KST1 sets, primary screen (AID 487;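 active = visually confirmed hit in the image check and inhibition above 20%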;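 as to inhibition: signal is fraction of cell area covered by stained E-selectin grains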;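 as to nuclei count: 100% = median nuclei count of all wells on the same plate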); conditions: HUVEC TNFalpha-induced E-selectin immunofluorescence imaging, at 2 µM; inhibition: stronger effect = higher value; nuclei count: measured here: cell number, toxicity
[4] = biological target: Voltage-gated potassium channel subunit beta-2 (Rattus norvegicus) (UniProt P62483); experiment: inhibitors of rat Kvbeta2 reductase activity – biochemical, NADPH fluorescence, primary screen (AID 622;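 active = fluorescence slope higher than the sample average by over 3 SD, cut at about -0.22 in these data, passing the limit was not always enough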;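 also: slope of raw intensity against log time taken from 70 to 1610 s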); conditions: recombinant KvBeta, 4-cyanobenzaldehyde reduction, at 10 µM, stronger effect = higher value
Chain of Voltage-gated potassium channel subunit beta-2 (Rattus norvegicus) (P62483 whole entry, looked up): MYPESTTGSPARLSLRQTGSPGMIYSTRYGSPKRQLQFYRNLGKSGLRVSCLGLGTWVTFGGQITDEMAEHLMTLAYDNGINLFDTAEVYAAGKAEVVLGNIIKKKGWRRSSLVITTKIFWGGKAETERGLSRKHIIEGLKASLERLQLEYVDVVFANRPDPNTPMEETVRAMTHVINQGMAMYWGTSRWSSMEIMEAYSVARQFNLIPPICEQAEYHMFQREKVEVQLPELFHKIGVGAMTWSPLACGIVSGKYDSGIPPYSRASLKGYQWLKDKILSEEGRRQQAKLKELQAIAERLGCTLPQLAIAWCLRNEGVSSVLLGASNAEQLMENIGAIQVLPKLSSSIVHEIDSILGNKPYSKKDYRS

[5] = biological target: Voltage-gated potassium channel subunit beta-2 (Rattus norvegicus) (UniProt P62483); experiment: enhancers of rat Kvbeta2 NADPH turnover – biochemical, NADPH fluorescence, primary screen (AID 623;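 active = NADPH fluorescence slope more negative than the mean of all samples by about 3 SD, 99.7% confidence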;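 also: fluorescence intensity change per second fitted from 20 to 320 s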); conditions: Recombinant KvBeta, NADPH fluorescence decrease slope, 10 min; at 10 µM; stronger effect = lower value
[6] = biological target: Alpha-2C adrenergic receptor (Homo sapiens) (UniProt P18825); experiment: compounds altering alpha2C-coupled GIRK flux – cell-based, HEK293 alpha2C/GIRK1/2, thallium flux, primary screen (AID 624;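 active = fluorescence slope after compound addition differing from the mean of all screened samples at 99.7% confidence, in either direction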;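 also: slope of fluorescence ratio to pre-addition baseline per second over 15 to 24 s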); conditions: thallium flux BTC fluorescence, at 10 µM, actives lie on both sides
Chain of Alpha-2C adrenergic receptor (Homo sapiens) (P18825 whole entry, looked up): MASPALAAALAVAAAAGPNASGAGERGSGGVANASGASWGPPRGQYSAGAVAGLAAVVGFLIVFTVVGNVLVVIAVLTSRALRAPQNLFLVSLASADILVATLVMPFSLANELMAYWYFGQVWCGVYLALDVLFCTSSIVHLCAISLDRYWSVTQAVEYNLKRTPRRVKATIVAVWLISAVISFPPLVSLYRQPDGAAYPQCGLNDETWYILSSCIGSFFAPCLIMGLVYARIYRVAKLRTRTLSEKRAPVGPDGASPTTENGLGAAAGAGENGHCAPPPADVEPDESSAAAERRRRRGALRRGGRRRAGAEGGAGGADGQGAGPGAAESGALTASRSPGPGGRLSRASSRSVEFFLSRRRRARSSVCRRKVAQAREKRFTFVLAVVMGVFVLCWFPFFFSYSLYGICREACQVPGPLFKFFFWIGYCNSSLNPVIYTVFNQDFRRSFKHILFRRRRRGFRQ

[7] = blockers of RIG-like receptor reporter activation – cell-based, Sendai virus stimulus, luciferase, 10K MLSCN set, TLR/RLR signaling modifier project, primary screen (AID 602276); conditions: HEK293 RL24 IRF3 luciferase reporter, at 10 µM, stronger effect = higher value;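 also: firefly luciferase from ISG56 promoter only with Renilla not read in this screen; 0% = Sendai virus plus DMSO and 100% = medium plus DMSO without virus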
[8] = TLR3 IRF3 reporter activation blockers – cell-based, poly I:C stimulus, luciferase, 10K MLSCN set, primary screen (AID 602277;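 active = inhibition of the reporter signal at or above 50%; inactive = inhibition below 50%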); conditions: HEK293-TLR3 RL24 IRF3 luciferase reporter, at 10 µM, stronger effect = higher value

Structure (SMILES)	cell count [1]	inhibition [1]	inhibition of aggregation [2]	nuclei count [2] [%]	inhibition [3]	nuclei count [3] [%]	fluorescence slope [4]	NADPH fluorescence slope [5]	slope [6]	inhibition [7]	inhibition [8]
CCOC(=O)N1CCN(C(=O)c2ccc(CS(=O)(=O)c3ccc(OC)cc3)o2)CC1	516	2% (inactive)	-23.5% (inactive)	90.7	8.5% (inactive)	133	-0.39 (inactive)	2.2e-05 (inactive)	0.0059 (inactive)	14.8% (inactive)	23.8% (inactive)
Cn1c(=O)[nH]c(=O)c2c1nc(N1CCCCC1)n2CCSc1ncccn1	637	-11.8% (inactive)	-16.6% (inactive)	93	-20.6% (inactive)	122	-0.438 (inactive)	-6.7e-05 (inactive)	0.00492 (inactive)	10% (inactive)	25.5% (inactive)
Cc1cc(N2C(=O)C(O)=C(C(=O)c3ccc(C)o3)C2c2cccs2)no1 (centres undefined)	257	-3.6% (inactive)	13.3% (inactive)	75.8	12% (inactive)	103	-0.42 (inactive)	-1.8e-05 (inactive)	0.00606 (inactive)	-1.8% (inactive)	-26.2% (inactive)
O=C(c1ccc(Cl)cc1)N1CCCOC1	784	-9.7% (inactive)	-49% (inactive)	99.2	-84.3% (inactive)	111	-0.32 (inactive)	-4.9e-05 (inactive)	0.00521 (inactive)	10.5% (inactive)	18.6% (inactive)
O=C(Cn1ncc2c(=O)oc3ccccc3c21)Nc1nc2ccccc2s1	313	-0.7% (inactive)	1.3% (inactive)	96.3	-282% (inactive)	90.7	-0.537 (inactive)	-8.1e-05 (inactive)	0.00615 (inactive)	15.6% (inactive)	17% (inactive)
CC1CN(C2CCCCC2)c2nc3c(c(=O)[nH]c(=O)n3C)n2C1 (centres undefined)	234	-2% (inactive)	-5.5% (inactive)	77.6	4.4% (inactive)	108	-0.642 (inactive)	3.4e-05 (inactive)	0.00609 (inactive)	13.1% (inactive)	40.3% (inactive)
CC(=O)Nc1cc(NC(C)=O)cc(C(=O)OCC(=O)N2CC(C)OC(C)C2)c1 (centres undefined)	492	-3.9% (inactive)	22.1% (inactive)	104	6.9% (inactive)	109	-0.299 (inactive)	-4.8e-05 (inactive)	0.00487 (inactive)	6% (inactive)	8.11% (inactive)
Cc1[nH]n(C(N)=S)c(=O)c1C(c1ccccc1)C(C#N)C#N (centres undefined)	694	9.6% (inactive)	-2.9% (inactive)	107	32.6% (inactive)	99.1	-0.38 (inactive)	5.1e-06 (inactive)	0.00522 (inactive)	-11.3% (inactive)	-18% (inactive)
Cc1ccc(-n2c(SCC3CCCCO3)nnc2-c2ccco2)cc1 (centres undefined)	573	0.5% (inactive)	7.5% (inactive)	86.9	-17.5% (inactive)	102	-0.413 (inactive)	-4.4e-05 (inactive)	0.00422 (inactive)	20.5% (inactive)	25.2% (inactive)
Cc1ccc2c(c1)CCCN2C(=O)C1CCCO1 (centres undefined)	354	-6.4% (inactive)	7.6% (inactive)	95	-84.4% (inactive)	86.9	-0.417 (inactive)	-4e-05 (inactive)	0.00423 (inactive)	10.7% (inactive)	17.6% (inactive)
COc1ccccc1NS(=O)(=O)c1ccc(OC)c(OC)c1	401	5.5% (inactive)	0.8% (inactive)	101	30.1% (inactive)	96	-0.484 (inactive)	-4.4e-05 (inactive)	0.00597 (inactive)	1.27% (inactive)	24.3% (inactive)
CCC(C)(C)NC(=O)CN(C(=O)c1snc(C(N)=O)c1N)c1ccc2c(c1)OCO2	688	-7.3% (inactive)	0.7% (inactive)	103	-39.8% (inactive)	120	-0.517 (inactive)	3.3e-05 (inactive)	0.00589 (inactive)	13.1% (inactive)	14.6% (inactive)
CCOc1ccc(NC2c3ccccc3C(=O)N2Cc2ccco2)cc1 (centres undefined)	695	-6.7% (inactive)	6.4% (inactive)	47.6	-23.8% (inactive)	91.8	-0.6 (inactive)	1.5e-05 (inactive)	0.00369 (inactive)	-13.3% (inactive)	-22.8% (inactive)
CCn1c(SCc2cc(=O)[nH]c3ccccc23)nc2c1c(=O)n(C)c(=O)n2C	350	1% (inactive)	-9.3% (inactive)	93.3	-38.3% (inactive)	99.2	-0.336 (inactive)	-3.5e-05 (inactive)	0.00504 (inactive)	4.21% (inactive)	14.7% (inactive)
CCOC(=O)N1CCC(N2C(=O)c3ccccc3C2Nc2ccccc2C)CC1 (centres undefined)	568	5.8% (inactive)	-4% (inactive)	98.2	-22.5% (inactive)	106	-0.531 (inactive)	-3.2e-05 (inactive)	0.00624 (inactive)	3.88% (inactive)	36.9% (inactive)
O=C1CCCc2c1nn(-c1ccccc1)[n+]2[O-]	563	7.1% (inactive)	-12.3% (inactive)	107	-32.5% (inactive)	108	-0.426 (inactive)	-2.2e-05 (inactive)	0.00571 (inactive)	2.04% (inactive)	5.41% (inactive)
O=C(CCn1c(=O)sc2ccccc21)NCc1ccc2c(c1)OCO2	294	-11.1% (inactive)	15.6% (inactive)	92.7	-28.3% (inactive)	115	-0.353 (inactive)	-5.2e-05 (inactive)	0.00437 (inactive)	-17% (inactive)	-12.6% (inactive)
O=C(CSc1nnc(-c2cccs2)o1)NCC1CN(Cc2ccccc2)CCO1 (centres undefined)	669	7.8% (inactive)	4.9% (inactive)	92.2	-87.4% (inactive)	140	-0.607 (inactive)	-6.7e-06 (inactive)	0.00563 (inactive)	-0.491% (inactive)	-12.1% (inactive)
COC(=O)c1cc(=O)n(Cc2ccc3c(c2)OCO3)c(=Nc2ccccc2)s1	575	2.9% (inactive)	8.9% (inactive)	124	-30.3% (inactive)	107	-0.545 (inactive)	-3.4e-05 (inactive)	0.00623 (inactive)	12.2% (inactive)	27.1% (inactive)
